About 83,000 compounds went through this panel and 20% of them were active in at least one assay; those are over-represented in the sample as a whole.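 Step 1: grow cells in 96-well plates. Step 2: add test compound at a single concentration. Step 3: incubate 48 h. Step 4: record percent growth.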 Values without a mark were called inactive. Activity calls are given as the source filed them.

In this assay the test system is NCI-H322M lung. The assay can be described thus: NCI-60 one-dose screen, 48 h (100 = growth as untreated, 0 = no growth, -100 = all killed). Particulars: 10 µM unless noted. The procedure:
Growth inhibition of the NCI-H322M human Non-Small Cell Lung tumor cell line is measured as a screen for anti-cancer activity. Cells are grown in 96 well plates and exposed to the test compound for 48 hours. Compounds are tested at a single concentration, which is 10^-5 M for most compounds. The reported endpoint is percent growth (GI% or GIPRCNT), where numbers from 0 - 100% represent growth inhibition, and numbers from -100% - 0 represent cell death. For example, a value of 40 represents 60% growth inhibition. A value of 0 means no net growth occurred over the course of the experiment. A value of -40 indicates 40% of cells at the beginning of the experiment died by the end of the experiment. A value of -100 means all cells are dead at the end of the experiment.
NCI-60 Human Tumor Cell Lines Screen was performed using the standard one-dose NCI protocol, which is described in more detail at https://dtp.cancer.gov/discovery_development/nci-60/default.htm.
Compounds with GIPRCNT values below 10 were considered active. Activity score was based on GIPRCNT using the following formula: […]
Score is 0 for GIPRCNT values of 100 or above, 50 for GIPRCNT values of 0, and 100 for GIPRCNT values of -100.
For `COc1cc(/C=N/Nc2ccccc2F)cc(OC)c1OC`, the growth is 91.3%.
Then `O=C1NC(=Nc2ccc(O)cc2)S/C1=C\c1cccs1`, with 35.3%.
With `Clc1nccc2c(-c3csc(-c4c[nH]c5ccccc45)n3)c[nH]c12` the figure was 80.8%; with `COCC[C@H]1CCC/C=C/[C@@H]2C[C@H](O)C[C@H]2[C@H](O)/C=C/C(=O)O1`, 29.7%; with `CC1=NN(c2ccc(Cl)cc2)CC1(C)N=O` (stereo not given), 99.9%.
Then `Cc1[nH]c(/C=C/C(=O)c2ccc(C(F)(F)F)c(F)c2)c(C)c1C(=O)NCC(C)C`, with 101%; and `CCN(CC)S(=O)(=O)c1ccc(S(=O)(=O)N2CCC[C@@H](C(=O)N3CCN(C(=O)OC(C)(C)C)CC3)C2)cc1`, with 88.5%; and `Cc1[nH]c(C(=O)Nc2cccc(OC3CCNCC3)c2)c(Cl)c1Cl`, with 84.8%.
Turning to `Cc1ccc(-c2nc(C#N)c(S(=O)(=O)NCCO)o2)cc1`, the growth was 92%.
As to `CCOC(=O)c1c(NC(=O)CSc2n[nH]c3nc4ccccc4n23)sc(CC)c1C`, the growth is 107%.
With `CC1(C)CCC(S(=O)(=O)c2ccc3c(c2)/C(=N\O)c2cc(S(=O)(=O)N4CCN(c5ccc(F)cc5O)CC4)ccc2-3)CC1` the figure was -46.9% (active); with `N/C(=N\c1nc2ccccc2s1)NC(=NC1CCCCC1)NC1CCCCC1`, 40.4%.
Take `CSCCC(NC(=O)c1ccccc1)C(=O)N/N=C1\S/C(=C/c2ccc(Cl)cc2)C(=O)N1C` (stereo not given): the growth is 90.4%.
With `Cn1c(=O)c2c(c3ccccc31)OC(N)=C(C#N)C21C(=O)c2ccccc2C1=O` the figure was 91.5%; with `C/C(=N\Nc1nc(C)cs1)c1cc2ccccc2o1`, 93.1%; with `Oc1c(I)cc(-c2nc3ccccc3s2)cc1CN(Cc1ccccn1)Cc1ccccn1`, 15.9%.
With `COc1ccc(-c2cc(-c3cc(OC)c(OC)c(OC)c3)c(C#N)c(=O)n2CCCCCC(=O)NO)cc1` the figure was 95.7%; with `COC(=O)c1nc(-c2ccccc2)oc1S(=O)(=O)N1CCC(C(N)=O)CC1`, 93.6%.
For the compound `CCN(CC)c1ccc(N2C(=O)/C(=C/c3cccs3)SC2=S)cc1`, the growth was 91.7%.
With `CNCc1cccc2c1OCCOCCN(C)C(=O)CN(C)S(=O)(=O)c1ccc(cc1)-c1cnc(N)c(n1)C(=O)N2`, the growth was 40.4%.
With `O=C(NCc1ccccc1O)c1cccc2ccccc12` the figure was 95.9%.
Then `O=C1NC(=C(Cl)Cl)/C(=N/S(=O)(=O)NCCc2c[nH]c3ccccc23)N1`, with 27.7%; and `COc1ccc2cc(-c3ccc(-c4ccc(C(=N)N)s4)s3)ccc2c1`, with 22.6%; and `CCCCCCCC/C=C\CCCCCCCCOc1ccccc1CC(=O)NCC[N+]1(C)CCCCC1`, with 96.5%.
Take `S=c1ssnc1-c1cccs1`: the growth was 94.5%.
With `Cc1ccc(S(=O)(=O)n2cc(C3C(Cl)C(=O)N3c3ccc(N4CCOCC4=O)cc3)c3ccccc32)cc1` (stereo not given) the figure was 86.7%.
With `CC1(C)CC[C@]2(C(=O)O)CC[C@]3(C)C(=CC[C@@H]4[C@@]5(C)C[C@@H](Cc6cn([C@@H]7O[C@H](CO)[C@@H](O)[C@H](O)[C@H]7O)nn6)[C@H](O)C(C)(C)[C@@H]5CC[C@]43C)[C@@H]2C1` the figure was 97.4%; with `CN1CCN(CCCOc2ccc3ncnc(Nc4ccc(Oc5cccc(F)c5)c(Cl)c4)c3c2)CC1`, 22.1%; with `COc1cccc(/C=C/C(=O)c2cc3c(N)c(C(=O)Nc4cccc(Cl)c4C)sc3nc2C)c1`, 7.75% (active).
Then `COc1ccc(C2=NN(C(=O)c3cc(OC)c(OC)c(OC)c3)C(c3ccc(N(C)C)cc3)C2)cc1` (stereo not given), with 48.3%.
Consider `CC(=O)Nc1c(Cl)cc(Cl)c2c1Cc1cc([N+](=O)[O-])ccc1-2`, for which the growth was 99%.
With `COc1cc(C(=O)/C=C/c2c(-c3cccs3)nc3ccccn23)cc(OC)c1OC` the figure was -2.37% (active).
As for `C[C@@H](CO)[C@@H]1CC[C@]2(C(=O)N3CCN(C)CC3)CC[C@]3(C)[C@H](CC[C@@H]4[C@@]5(C)CC[C@H](O)C(C)(C)[C@@H]5CC[C@]43C)[C@@H]12`, the growth is 99.7%.
Then `O=C(CN1CCN(c2cc3c(cc2F)c(=O)c(C(=O)O)cn3C2CC2)CC1)N/N=C/c1ccncc1`, with 96.3%; and `COc1ccc2nc3cc(Cl)ccc3c(NCCN)c2c1`, with -46% (active); and `COc1cc(-c2nc(NC(C)=O)sc2-c2ccnc(NCCNS(=O)(=O)c3ccccc3)n2)ccc1Cl`, with 79.1%.
As for `COc1ccc2c(c1)c(-c1nonc1-c1c[nH]c3ccc(Br)cc13)cn2C`, the growth was 55.8%.
Then `CCOC(=O)c1c(-c2ccccc2)n2c(=O)cc(C)c3c(O)c(O)cc1c32`, with 50.3%; and `COc1ccc2nc3ccccc3c(NCc3ccccc3)c2c1`, with 29.5%.
Then `O=C(Nc1ccccc1)c1sc(-c2ccccc2)cc1O`, with 96.9%.

Values taken from PubChem BioAssay (NCI).
